# In the supplement of paper PMC11172423:
# A number with no mark means an inactive call.
# System: Falciformispora senegalensis CBS197.79
# Assay: growth relative to untreated control; higher = less inhibition, active = 20 or less
# Conditions: 25 µM
# Procedure, shortened: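 Compound at 100 or 25 µM was applied for 7 days at 37 °C to hyphal fragments of M. mycetomatis MM55 or F. senegalensis CBS197.79 in 96-well plates. Fragments were suspended in colourless RPMI 1640 with L-glutamine and MOPS at 68–72% transmission at 660 nm, and viability was read with MTS (2 h, 490 nm) or resazurin (600 nm). Growth is reported as blank-corrected metabolic activity relative to the blank-corrected untreated growth control.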
row,SMILES,growth
1,CC1(C)C(/C=C(\Cl)c2ccc(Cl)cc2)C1C(=O)OC(C#N)c1ccc(F)c(Oc2ccccc2)c1 (configuration not stated),74.8%
2,N#Cc1nn(-c2c(Cl)cc(C(F)(F)F)cc2Cl)c(N)c1S(=O)C(F)(F)F (configuration not stated),92.1%
3,O=[N+]([O-])/N=C1\NCCN1Cc1ccc(Cl)nc1,90.2%
4,N#CCNC(=O)c1cnccc1C(F)(F)F,85.9%
5,CCc1nn(C)c(C(=O)NCc2ccc(Oc3ccc(C)cc3)cc2)c1Cl,98.1%
6,CN(C)CCn1c(Nc2cc(Cl)cc(C(F)(F)F)c2)nc2cnc(NC3CCCC3)cc21,94.1%
7,ClC1=C(Cl)[C@@]2(Cl)[C@H]3C[C@@H](Cl)[C@H](Cl)[C@H]3[C@@]1(Cl)C2(Cl)Cl,64.8%
8,CC1(C)C(C=C(Cl)Cl)C1C(=O)OC(C#N)c1ccc(F)c(Oc2ccccc2)c1 (configuration not stated),94%
9,CCOP(=S)(OCC)Oc1cc(C)nc(C(C)C)n1,97.9%
10,CC[C@H]1CN2CCc3cc(OC)c(OC)cc3[C@@H]2C[C@@H]1C[C@H]1NCCc2cc(OC)c(OC)cc21,100%
11,O=C(NC(=O)c1c(F)cccc1F)Nc1ccc(Cl)c(Oc2ncc(C(F)(F)F)cc2Cl)c1,93%
12,CCN(Cc1ccc(Cl)nc1)/C(=C/[N+](=O)[O-])NC,95.3%
13,O=[N+]([O-])/C=C1\NCCCS1,86.4%
14,Cc1nc(N(C)C)nc(OC(=O)N(C)C)c1C,86.3%
15,CC1(C)CNC(=NN=C(C=Cc2ccc(C(F)(F)F)cc2)C=Cc2ccc(C(F)(F)F)cc2)NC1,88.7%
16,CC(C)Nc1cc2c(cn1)nc(Nc1cc(Cl)cc(C(F)(F)F)c1)n2C1CCNC1 (configuration not stated),66.7%
17,NCCc1cn(S(=O)(=O)c2c(Cl)nc3sccn23)c2ccccc12,13.2% (active)
18,CC(C)=CC1C(C(=O)OCN2C(=O)C3=C(CCCC3)C2=O)C1(C)C (configuration not stated),93.7%
19,C[C@@H]1C[C@@H]([C@H](O)CC2CC(=O)NC(=O)C2)C(=O)[C@@H](C)C1,101%

row,SMILES,growth
1,COc1ccc(Cc2nccc3cc(OC)c(OC)cc23)cc1OC,110%
2,CC[C@@H](C(=O)[C@@H](C)[C@@H](O)[C@H](C)[C@@H]1O[C@@H]([C@@H](CC)C(=O)O)CC[C@@H]1C)[C@H]1O[C@]2(C=C[C@@H](O)[C@]3(CC[C@@](C)([C@H]4CC[C@](O)(CC)[C@H](C)O4)O3)O2)[C@H](C)C[C@@H]1C,102%
3,CCOCn1c(-c2ccc(Cl)cc2)c(C#N)c(Br)c1C(F)(F)F,79.6%
4,CCOP(=S)(OCC)Oc1nc(Cl)c(Cl)cc1Cl,92.9%
5,Cc1sc2c(c1C)C(c1ccc(Cl)cc1)=N[C@@H](CC(=O)OC(C)(C)C)c1nnc(C)n1-2,101%
6,CNC(=O)Oc1ccccc1OC(C)C,92.8%
7,COP(=S)(OC)Oc1ccc(Sc2ccc(OP(=S)(OC)OC)cc2)cc1,93.4%
8,CC(C)(C)Nc1cc2c(cn1)nc(Nc1cc(Cl)cc(C(F)(F)F)c1)n2C1CCNC1 (configuration not stated),15.1% (active)
9,CC(C)(C#N)NC(=O)c1cc(Cl)cc(Cl)c1NC(=O)c1cc(Cl)nn1-c1ncccc1Cl,94.4%
10,FC(F)(F)c1cc(Cl)cc(Nc2nc3cnc(OC4CCC4)cc3n2[C@@H]2CCNC2)c1,99.8%
11,CN1C(=O)C(C(=O)Nc2ccc(Cl)c(Cl)c2)C(=O)N(C)C1=O,83.2%
12,CN1C2CCC1CC(C#N)C2 (configuration not stated),92.1%
13,CC1(C)C(C=C(Cl)Cl)C1C(=O)OCc1cccc(Oc2ccccc2)c1 (configuration not stated),70.4%
14,CNC(=O)c1cc(Cl)cc(C)c1NC(=O)c1cc(Br)nn1-c1ncccc1Cl,93.3%
15,CC1(Nc2ncc3nc(Nc4cc(Cl)cc(C(F)(F)F)c4)n(C4CCNC4)c3n2)CC1 (configuration not stated),83.5%
16,CN/C(=N\[N+](=O)[O-])NCc1cnc(Cl)s1,90.6%
17,CCS(=O)c1c(C#N)nn(-c2c(Cl)cc(C(F)(F)F)cc2Cl)c1N (configuration not stated),82.1%
18,CCOc1ccc(C(C)(C)COCc2cccc(Oc3ccccc3)c2)cc1,79.4%
